Data published in the supplement of paper PMC12645437, “Orthogonal IMiD-Degron Pairs Induce Selective Protein Degradation in Cells” (ACS Chemical Biology, 2025).
Whole data set: some 8,300 sequences, median “log2 fold change of degron read counts, EGFP-low vs EGFP+ sorted cells (limma voom), compound-induced degradation” near -1.1, cut for the highest 2% near 3.2. The sample holds the highest values, similar sequences and a random draw of the others, so the mix is not that of the screen.

Target: T1, CRBN, Q96SW2
T1 chain: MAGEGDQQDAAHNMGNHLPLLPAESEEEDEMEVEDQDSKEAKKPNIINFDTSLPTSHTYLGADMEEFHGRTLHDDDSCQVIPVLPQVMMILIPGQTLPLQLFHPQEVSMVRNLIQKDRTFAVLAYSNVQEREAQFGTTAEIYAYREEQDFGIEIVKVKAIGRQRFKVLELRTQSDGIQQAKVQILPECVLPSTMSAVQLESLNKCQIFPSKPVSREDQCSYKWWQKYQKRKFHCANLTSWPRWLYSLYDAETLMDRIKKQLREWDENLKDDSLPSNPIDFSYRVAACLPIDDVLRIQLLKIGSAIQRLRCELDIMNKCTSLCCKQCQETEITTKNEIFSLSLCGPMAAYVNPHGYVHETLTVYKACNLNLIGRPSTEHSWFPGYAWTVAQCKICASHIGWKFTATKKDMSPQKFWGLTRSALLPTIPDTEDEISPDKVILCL
Experiment: log2 fold change of degron read counts, EGFP-low vs EGFP+ sorted cells (limma voom), compound-induced degradation; higher = more compound-induced degradation of the degron-EGFP fusion; degrons are variants of IKZF1/3 zinc finger 2; compound dose not given here
Conditions: Jurkat, 18 h

[1] = compound: compound 19 (5-tert-butyl-thalidomide)
[2] = compound: compound 22 (5-morpholino-thalidomide)
[3] = compound: compound 33 (diphenyl IMiD analogue)
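Note: pooled lentiviral library of zinc finger degron-EGFP fusions in mCherry-positive Jurkat cells, FACS-sorted after compound exposure, with degron abundance counted by next-generation sequencing.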

Sequence: FECEICGADFTQKGNLLRHIKL [46F_47E_49E_50I_52G_53A_54D_55F_67L_, Q9UKT9]
- log2 fold change of degron read counts [1]: -1.96
- log2 fold change of degron read counts [2]: -2.74
- log2 fold change of degron read counts [3]: 0.273
- log2 fold change of degron read counts (compound: thalidomide): 0.225

Sequence: LVCPICGFNCTQKGNLLRHIKL [46L_47V_49P_50I_52G_53F_54N_55C_67L_, Q9UKT9]
- log2 fold change of degron read counts [1]: -0.376
- log2 fold change of degron read counts [2]: 1.56
- log2 fold change of degron read counts [3]: 1.51
- log2 fold change of degron read counts (compound: thalidomide): 2.74

Sequence: LWCPICGFPCTQKGNLLRHIKL [46L_47W_49P_50I_52G_53F_54P_55C_67L_, Q9UKT9]
- log2 fold change of degron read counts [1]: 1.54
- log2 fold change of degron read counts [2]: 1.47
- log2 fold change of degron read counts [3]: 1.88
- log2 fold change of degron read counts (compound: thalidomide): 1.22

Sequence: FQCPICGAFFTQKGNLLRHIKL [46F_47Q_49P_50I_52G_53A_54F_55F_67L_, Q9UKT9]
- log2 fold change of degron read counts [1]: -1.33
- log2 fold change of degron read counts [2]: -0.0266
- log2 fold change of degron read counts [3]: 2.3
- log2 fold change of degron read counts (compound: thalidomide): 2.67

Sequence: FQCPICGRPFTQKGNLLRHIKL [46F_47Q_49P_50I_52G_53R_54P_55F_67L_, Q9UKT9]
- log2 fold change of degron read counts [1]: 0.103
- log2 fold change of degron read counts [2]: 1.27
- log2 fold change of degron read counts [3]: 0.384
- log2 fold change of degron read counts (compound: thalidomide): 2.92

Sequence: FICPICGADFTQKGNLLRHIKL [46F_47I_49P_50I_52G_53A_54D_55F_67L_, Q9UKT9]
- log2 fold change of degron read counts [1]: -0.647
- log2 fold change of degron read counts [2]: 0.966
- log2 fold change of degron read counts [3]: 1.15
- log2 fold change of degron read counts (compound: thalidomide): 1.89

Sequence: FICPICGAPFTQKGNLLRHIKL [46F_47I_49P_50I_52G_53A_54P_55F_67L_, Q9UKT9]
- log2 fold change of degron read counts [1]: 1.94
- log2 fold change of degron read counts [2]: 3.65
- log2 fold change of degron read counts [3]: 2.52
- log2 fold change of degron read counts (compound: thalidomide): 3.16

Sequence: FMCPICGAPFTQKGNLLRHIKL [46F_47M_49P_50I_52G_53A_54P_55F_67L_, Q9UKT9]
- log2 fold change of degron read counts [1]: 3.36
- log2 fold change of degron read counts [2]: 3.49
- log2 fold change of degron read counts [3]: 3.09
- log2 fold change of degron read counts (compound: thalidomide): 2.98

Sequence: FMCPICGADFTQKGNLLRHIKL [46F_47M_49P_50I_52G_53A_54D_55F_67L_, Q9UKT9]
- log2 fold change of degron read counts [1]: -1.3
- log2 fold change of degron read counts [2]: -0.0353
- log2 fold change of degron read counts [3]: 2.99
- log2 fold change of degron read counts (compound: thalidomide): 1.23

Sequence: FACPICGAPFTQKGNLLRHIKL [46F_47A_49P_50I_52G_53A_54P_55F_67L_, Q9UKT9]
- log2 fold change of degron read counts [1]: 3.7
- log2 fold change of degron read counts [2]: 3.03
- log2 fold change of degron read counts [3]: 1.56
- log2 fold change of degron read counts (compound: thalidomide): 2.64

Sequence: FACPICGAMFTQKGNLLRHIKL [46F_47A_49P_50I_52G_53A_54M_55F_67L_, Q9UKT9]
- log2 fold change of degron read counts [1]: 2.8
- log2 fold change of degron read counts [2]: 1.12
- log2 fold change of degron read counts [3]: 0.702
- log2 fold change of degron read counts (compound: thalidomide): 0.265

Sequence: FMCPICGAMFTQKGNLLRHIKL [46F_47M_49P_50I_52G_53A_54M_55F_67L_, Q9UKT9]
- log2 fold change of degron read counts [1]: -0.414
- log2 fold change of degron read counts [2]: -0.22
- log2 fold change of degron read counts [3]: 1.72
- log2 fold change of degron read counts (compound: thalidomide): 0.511

Sequence: FICPICGHPFTQKGNLLRHIKL [46F_47I_49P_50I_52G_53H_54P_55F_67L_, Q9UKT9]
- log2 fold change of degron read counts [1]: -1.76
- log2 fold change of degron read counts [2]: -0.823
- log2 fold change of degron read counts [3]: -0.563
- log2 fold change of degron read counts (compound: thalidomide): 0.027

Sequence: FQCPICGAPFTQKGNLLRHIKL [46F_47Q_49P_50I_52G_53A_54P_55F_67L_, Q9UKT9]
- log2 fold change of degron read counts [1]: 3.38
- log2 fold change of degron read counts [2]: 3.6
- log2 fold change of degron read counts [3]: 2.53
- log2 fold change of degron read counts (compound: thalidomide): 3.65

Sequence: FACPICGADFTQKGNLLRHIKL [46F_47A_49P_50I_52G_53A_54D_55F_67L_, Q9UKT9]
- log2 fold change of degron read counts [1]: 2.75
- log2 fold change of degron read counts [2]: 0.745
- log2 fold change of degron read counts [3]: 0.673
- log2 fold change of degron read counts (compound: thalidomide): 0.2
